Source: PubChem BioAssay (NCATS)
Results filed as inconclusive are left out. Active and inactive are the calls of the source. Calls follow the shape of the dose curve; as a rule, active = well fitted curve in the direction sought with a large enough effect; inconclusive = small, poorly fitted or top-dose-only effect, or another doubt; inactive = no such curve, though single readings can be large; an effect the other way counts as inactive or inconclusive. Where a SMILES comes first, the peptide text is derived from it. The star is where a group is joined. AMC = Cc1cc(=O)oc2cc(N*)ccc12; Cbz = O=C(OCc1ccccc1)*

Legend:
[1] = biological target: Calcium and integrin-binding protein 1 (Homo sapiens) (UniProt Q99828); assay: Primary qHTS for Identification of Calcium Integrin Binding Protein 1 (CIB1) Competitor (AID 1508620); conditions: CIB1-GST / FITC-alphaIIb peptide fluorescence polarization; series mostly up to 57.7 µM;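 also: GST tagged CIB1 binding a fluorescein labelled alphaIIb integrin peptide tracer; top concentration of the series differs between compounds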
Chain of Calcium and integrin-binding protein 1 (Homo sapiens) (Q99828 whole entry, looked up): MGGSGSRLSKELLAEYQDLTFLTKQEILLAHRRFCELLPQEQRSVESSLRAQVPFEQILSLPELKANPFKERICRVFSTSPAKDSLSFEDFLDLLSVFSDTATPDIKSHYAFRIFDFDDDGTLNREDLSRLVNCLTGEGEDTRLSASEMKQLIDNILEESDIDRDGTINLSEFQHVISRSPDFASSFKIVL
How it was run: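 Fluorescence polarization competition: CIB1-GST (1 uM final) preincubated with compound 15 min at room temperature, then FITC-labeled alphaIIb peptide (100 nM final) added for another 15 min. Polarization read at Ex 480/Em 540.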

[2] = Primary qHTS for inhibitors of nuclear receptor binding SET domain protein 2 (NSD2) in an isogenic RCH-ACV NSD2 p.E1099K mutant (9B) (AID 1645876); conditions: RCH-ACV NSD2 E1099K (9B) viability, CellTiter-Glo, 72 h; series mostly up to 44.9 µM; also: nearly all actives have a fitted effect of over 70% in size
[3] = Primary qHTS for inhibitors of nuclear receptor binding SET domain protein 2 (NSD2) in an RCH-ACV wild type WT cells (2C) (AID 1645877); conditions: RCH-ACV (leukaemia line) NSD2 WT (2C) viability, CellTiter-Glo, 72 h; series mostly up to 44.9 µM; also: nearly all actives have a fitted effect of over 70% in size

Measured: Potency

COc1ccc(/C=C/C(=O)N2CCCC2)cc1
inactive: [1] | [2] | [3]

CC(=O)O[C@H]1C[C@@H](O)C(C)(C)C2C[C@@H](OC(C)=O)[C@]3(C)C(CC[C@@]4(C)[C@H](c5ccoc5)OC(=O)[C@H]5O[C@]543)[C@]21C (some centres not stated)
inactive: [1] | [2] | [3]

CC1(C)O[C@H]2CC(=O)OC[C@@]23C1=C(O)C(=O)[C@]1(C)C3CC[C@@]2(C)[C@H](c3ccoc3)OC(=O)[C@H]3O[C@]321 (some centres not stated)
inactive: [1] | [2] | [3]

C=C(C)C(O)COc1ccc(CC(=O)O)cc1 (configuration not stated)
inactive: [1] | [2] | [3]

CCC(C)C(=O)OC[C@H]1O[C@H](O[C@H]2O[C@H](CO)[C@@H](O)[C@H](O)[C@H]2O)[C@H](O)[C@@H](O)[C@@H]1O (some centres not stated)
inactive: [1] | [2] | [3]

C/C=C1/C[N+](C)([O-])C2Cc3c([nH]c4ccccc34)C(=O)CC1C2C(=O)OC (configuration not stated)
inactive: [1] | [2] | [3]

C[C@@H]1C(=O)O[C@H](C)[C@H]1C[C@@H](O)[C@](C)(O)[C@H]1CC[C@@]2(O)C3=CC(=O)[C@@H]4C[C@@H](O)[C@@H](O)C[C@]4(C)C3CC[C@]12C (some centres not stated)
inactive: [1] | [2] | [3]

CC(C)=C1CC2[C@](C)(CC[C@@H](OC(=O)C3(C)OC3C)[C@@]2(C)O)CC1=O (some centres not stated)
inactive: [1] | [2] | [3]

Cc1cc(=O)oc2cc(NC(=O)[C@H](CCC(=O)O)NC(=O)[C@H](CC(C)C)NC(=O)[C@H](CC(C)C)NC(=O)OCc3ccccc3)ccc12 (Cbz-Leu-Leu-Glu-{AMC})
inactive: [1] | [2] | [3]
